Laboratory results: PubChem BioAssay (NCATS)
Inconclusive results are not listed. The source made the active and inactive calls. The call rests on the fitted dose curve; in most records, active means well fitted cell-killing curve with a large enough effect; inconclusive means small, poorly fitted or top-dose-only effect, or effect the other way; inactive means flat fitted curve, though single readings scatter.

Key:
Test in all cases: Primary qHTS to identify gynecologic anti-cancer compounds using libraries of approved drugs and bioactive compounds (AID 1345084); further: nearly all actives have a fitted effect of over 55% in size
[1] = system: C33A; settings: Gynecologic cancer cell panel viability, ATPlite luminescence, 48 h; series mostly up to 57.5 µM
Outline: (§1)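 Cells, 1,000 per well, were allowed to settle for 16 h at 37 C before compound addition. Five concentrations were tested for 48 h, and viability was read by ATPlite luminescence after 15 min at room temperature.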

[2] = system: CAOV3; settings: Gynecologic cancer cell panel viability, ATPlite luminescence, 48 h; series mostly up to 57.5 µM
Outline: as §1

[3] = system: CASKI; settings: Gynecologic cancer cell panel viability, ATPlite luminescence, 48 h; series mostly up to 57.5 µM
Outline: as §1

[4] = system: Es-2; settings: Gynecologic cancer cell panel viability, ATPlite luminescence, 48 h; series mostly up to 57.5 µM
Outline: as §1

[5] = system: HeLa; settings: Gynecologic cancer cell panel viability, ATPlite luminescence, 48 h; series mostly up to 57.5 µM
Outline: as §1

[6] = system: Hek293T; settings: Gynecologic cancer cell panel viability, ATPlite luminescence, 48 h, control line for the selectivity index; series mostly up to 57.5 µM
Outline: as §1

[7] = system: JEG-3; settings: Gynecologic cancer cell panel viability, ATPlite luminescence, 48 h; series mostly up to 57.5 µM
Outline: as §1

[8] = system: OV90; settings: Gynecologic cancer cell panel viability, ATPlite luminescence, 48 h; series mostly up to 57.5 µM
Outline: as §1

[9] = system: PA-1; settings: Gynecologic cancer cell panel viability, ATPlite luminescence, 48 h; series mostly up to 57.5 µM
Outline: as §1

[10] = system: Tov-21-G; settings: Gynecologic cancer cell panel viability, ATPlite luminescence, 48 h; series mostly up to 57.5 µM
Outline: as §1

[11] = system: Tov112D; settings: Gynecologic cancer cell panel viability, ATPlite luminescence, 48 h; series mostly up to 57.5 µM
Outline: as §1

Measured: Potency

CC(=O)OC1C[C@@]2(C)[C@@H](CC[C@@H](C)[C@]23Cc2c(O)cc4c(c2O3)CNC4=O)C(C)(C)[C@@H]1O (stereo partly drawn)
inactive: all assays above

CC(C)c1nnc(-c2ccc(-c3ccccc3)nc2)n1-c1cccc2nonc12
not listed: [10]
inactive: all other assays above

CCC(O)C(C)C1CCC(C(C)C(=O)O)O1 (stereo not drawn)
inactive: all assays above

CC1(C)C=CN2C(=O)C3=CCCN3C(=O)[C@@H]2C[C@@]12Nc1ccccc1C2=O
inactive: all assays above

COC(=O)C(C)C1CCC2(C)C(=O)C=CC(C)(O)C2C1O (stereo not drawn)
inactive: all assays above

CCOc1cc(CC(=O)NC(CC(C)C)c2ccccc2N2CCCCC2)ccc1C(=O)O (stereo not drawn)
inactive: all assays above

C[C@@]1(O)[C@H](O)[C@@H](CO)O[C@H]1n1ccc(N)nc1=O
inactive: all assays above

COc1ccc(CN2C(=O)C(=O)c3cc(S(=O)(=O)N4CCC[C@H]4COc4cccnc4)ccc32)cc1
inactive: all assays above

Cc1ccc(Cc2c(C)nc3nc(SCC(=O)NCCN4CCNCC4)nn3c2C)cc1
inactive: all assays above

OC[C@H]1O[C@@H](Oc2ccccc2)[C@H](O)[C@@H](O)[C@@H]1O
inactive: all assays above

Cc1c(C(=O)Nc2ccc(N3CC(C)OC(C)C3)nc2)cccc1-c1ccc(OC(F)(F)F)cc1 (stereo not drawn)
inactive: all assays above

CC1(C)CC[C@]2(C(=O)O)CC[C@]3(C)C(=CCC4[C@@]5(C)C[C@@H](O)[C@H](O)C(C)(C)C5CC[C@]43C)C2C1 (stereo partly drawn)
inactive: all assays above

CCN(Cc1cccnc1)C(=O)CN(c1ccc(OC)nc1)S(=O)(=O)c1ccccc1C
inactive: all assays above

Cc1cc(C(=O)N2CCCCc3ccccc32)ccc1CNC(=O)N1CCC[C@H]1C(=O)N(C)C
inactive: all assays above
